PubChem BioAssay (Tox21)
Inconclusive results are not listed. Activity calls are given as the source filed them. Unless noted, calls follow the shape of the dose curve; as a rule, active = well fitted curve in the direction sought with a large enough effect in the repeat runs; inconclusive = weak or mixed curves; inactive = no such curve, though single readings can be large; an effect the other way counts as inactive or inconclusive.

What was measured:
[1] = qHTS assay to identify small molecule agonists of the peroxisome proliferator-activated receptor delta (PPARd) signaling pathway - cell viability counter screen (AID 743211); also: nearly all actives have a fitted effect of over 55% in size; also: potency is read from the fitted curve at half-maximal effect
How it was run: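 Viability of GeneBLAzer PPARd UAS-bla HEK293H cells was assessed after 17 h compound incubation at 37C, using CellTiter-Glo reagent added after the reporter read and luminescence recorded 30 min later.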

[2] = target: Peroxisome proliferator-activated receptor delta (Homo sapiens) (UniProt Q03181); test: qHTS assay to identify small molecule agonists of the peroxisome proliferator-activated receptor delta (PPARd) signaling pathway (AID 743212; calls by dose curve)
Sequence of Peroxisome proliferator-activated receptor delta (Homo sapiens) (Q03181 whole entry, looked up): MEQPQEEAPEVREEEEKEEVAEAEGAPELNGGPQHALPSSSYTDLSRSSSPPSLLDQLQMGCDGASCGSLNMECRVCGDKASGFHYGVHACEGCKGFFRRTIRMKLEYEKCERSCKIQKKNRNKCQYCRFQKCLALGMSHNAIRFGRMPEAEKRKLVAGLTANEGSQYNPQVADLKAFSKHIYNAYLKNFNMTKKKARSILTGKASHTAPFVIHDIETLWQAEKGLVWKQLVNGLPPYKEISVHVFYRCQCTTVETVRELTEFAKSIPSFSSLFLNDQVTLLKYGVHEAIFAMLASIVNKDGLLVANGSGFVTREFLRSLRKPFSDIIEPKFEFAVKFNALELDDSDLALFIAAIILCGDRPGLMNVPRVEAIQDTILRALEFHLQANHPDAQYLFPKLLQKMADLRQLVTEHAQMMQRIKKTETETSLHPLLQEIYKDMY
How it was run: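 Quantitative high-throughput agonist screen in a HEK293H beta-lactamase reporter line under UAS control. Compounds in DMSO, at 37 C. Fluorescence read after 2 h with FRET substrate at room temperature.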

[3] = qHTS assay to identify small molecule antagonists of the peroxisome proliferator-activated receptor delta (PPARd) signaling pathway - cell viability counter screen (AID 743213); also: nearly all actives have a fitted effect of over 50% in size; also: potency is read from the fitted curve at half-maximal effect
How it was run: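 PPARd-bla HEK293H cells were treated with compounds plus agonist L165041 (300 nM final) for 17 h at 37 C. Viability was then read in the same wells by CellTiter-Glo luminescence after 30 min at room temperature.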

[4] = qHTS assay to identify small molecule agonists of the NFkB signaling pathway - cell viability counter screen (AID 1159515; calls by dose curve; also: nearly all actives have a fitted effect of over 55% in size; also: potency is read from the fitted curve at half-maximal effect)
How it was run: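 Viability in NFkB-bla ME-180 cells was measured by CellTiter-Glo luminescence, 30 min room temperature, in wells already treated 5 hr with compounds and read for reporter FRET.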

[5] = qHTS assay to identify small molecule agonists of the endoplasmic reticulum stress response signaling pathway - cell viability counter screen (AID 1159517; calls by dose curve;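 also: HeLa cells carrying an ER stress response element beta-lactamase reporter; series mostly up to about 61 µM; nearly all actives have a fitted effect of over 50% in size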)
How it was run: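 Counter-screen wells were identical to the reporter wells. Cells were plated at 1,500 per well and dosed for 5 hr, then read for luminescence 30 min after CellTiter-Glo addition.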

[6] = qHTS assay to identify small molecule agonists of the AP-1 signaling pathway - cell viability counter screen (AID 1159525; calls by dose curve; also: nearly all actives have a fitted effect of over 55% in size; also: potency is read from the fitted curve at half-maximal effect)
How it was run: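 AP-1-bla ME-180 cells in Opti-MEM with 0.5% dialyzed FBS, compound exposure 5 h at 37 C in 15-point titration. Viability read in the same wells as ATP content by CellTiter-Glo luminescence, normalised to tetra-n-octylammonium bromide and DMSO controls.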

[7] = qHTS assay to identify small molecule agonists of the farnesoid-X-receptor (FXR) signaling pathway - cell viability counter screen (AID 743218); also: nearly all actives have a fitted effect of over 45% in size; also: potency is read from the fitted curve at half-maximal effect
How it was run: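 In GeneBLAzer FXR-UAS-bla HEK 293T cells, compounds act for 16 h at 37 C. Cell viability is then scored in the reporter wells by CellTiter-Glo, 30 min at RT, luminescence.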

[8] = qHTS assay to identify small molecule antagonists of the farnesoid-X-receptor (FXR) signaling pathway - cell viability counter screen (AID 743221; active = well fitted cell-killing curve with a large enough effect in the repeat runs, not every such curve was filed as active; also: nearly all actives have a fitted effect of over 50% in size; also: potency is read from the fitted curve at half-maximal effect)
How it was run: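 Quantitative HTS of the Tox21 10K library run in parallel with the beta-lactamase reporter read. HEK 293T cells carrying a UAS-driven bla reporter got compound and 50 uM CDCA (final) for 16 h; ATP-based luminescence followed.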

[9] = qHTS assay to identify small molecule agonists of the vitamin D receptor (VDR) signaling pathway - cell viability counter screen (AID 743224); also: nearly all actives have a fitted effect of over 50% in size; also: potency is read from the fitted curve at half-maximal effect
How it was run: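 VDR-bla cell line, quantitative HTS format; 16 h compound incubation (37C, 5% CO2); ATP-based CellTiter-Glo luminescence measured in the reporter assay wells.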

[10] = qHTS assay to identify small molecule antagonists of the retinoid-related orphan receptor gamma (ROR-gamma) signaling pathway - cell viability counter screen (AID 1159520); also: nearly all actives have a fitted effect of over 50% in size; also: potency is read from the fitted curve at half-maximal effect
How it was run: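 Tet-on ROR gamma CHO cells were given compounds for 2 hr, then doxycycline hyclate at 1 uM final, and incubated 16 hr at 37 C. Viability was measured as ATP content by CellTiter-Glo luminescence.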

[11] = target: Nuclear receptor ROR-gamma (Homo sapiens) (UniProt P51449); test: qHTS assay to identify small molecule antagonists of the retinoid-related orphan receptor gamma (ROR-gamma) signaling pathway (AID 1159521; also: nearly all actives have a fitted effect of over 50% in size; also: potency is read from the fitted curve at half-maximal effect)
How it was run: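 RORγ antagonism is scored from reduced reporter luminescence in Tet-on CHO cells. Induction used 1 uM final doxycycline hyclate for 16 h at 37 C, following a 2 h compound exposure.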

[12] = target: Peroxisome proliferator-activated receptor delta (Homo sapiens) (UniProt Q03181); test: qHTS assay to identify small molecule antagonists of the peroxisome proliferator-activated receptor delta (PPARd) signaling pathway (AID 743215; active = well fitted inhibition curve with a large enough effect in the signal ratio in the repeat runs, not every such curve was filed as active; the % refers to the signal ratio;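 also: cells stimulated with agonist L165041 at 300 nM final during compound exposure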; also: potency is read from the fitted curve at half-maximal effect)
How it was run: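 Antagonist-mode beta-lactamase reporter screen: HEK293H cells with UAS-bla under PPARd control, stimulated by 300 nM L165041 (final) alongside test compound for 17 h at 37 C, then FRET fluorescence after 2 h substrate incubation.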

[13] = qHTS assay to identify small molecule antagonists of the vitamin D receptor (VDR) signaling pathway - cell viability counter screen (AID 743225)
How it was run: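 Cells (VDR-UAS-bla HEK 293T) are plated, rested 4 h at 37C, dosed with compound and 3 nM final 1-alpha,25-dihydroxy vitamin D3, and incubated 16 h. Viability is taken from CellTiter-Glo luminescence in the reporter wells.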

[14] = target: Bile acid receptor (Homo sapiens) (UniProt Q96RI1); test: qHTS assay to identify small molecule agonists of the farnesoid-X-receptor (FXR) signaling pathway (AID 743220; active = well fitted activation curve with a large enough effect in the signal ratio in the repeat runs, not every such curve was filed as active; the % refers to the signal ratio)
Sequence of Bile acid receptor (Homo sapiens) (Q96RI1 whole entry, looked up): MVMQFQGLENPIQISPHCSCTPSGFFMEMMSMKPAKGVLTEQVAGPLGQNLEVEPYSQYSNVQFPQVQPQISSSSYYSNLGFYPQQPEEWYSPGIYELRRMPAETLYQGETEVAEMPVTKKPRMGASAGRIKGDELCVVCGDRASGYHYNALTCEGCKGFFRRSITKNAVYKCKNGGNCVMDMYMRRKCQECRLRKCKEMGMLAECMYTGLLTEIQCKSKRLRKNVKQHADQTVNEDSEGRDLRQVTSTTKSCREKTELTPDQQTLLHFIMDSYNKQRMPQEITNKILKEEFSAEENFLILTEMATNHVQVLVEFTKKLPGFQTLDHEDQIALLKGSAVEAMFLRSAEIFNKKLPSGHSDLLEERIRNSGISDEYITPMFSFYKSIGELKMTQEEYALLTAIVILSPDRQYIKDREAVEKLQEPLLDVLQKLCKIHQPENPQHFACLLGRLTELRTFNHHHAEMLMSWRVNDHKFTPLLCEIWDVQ
How it was run: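 Beta-lactamase reporter under UAS control in GeneBLAzer FXR HEK 293T cells (5000/well) measured with LiveBLAzer FRET substrate after 2 h at room temperature. Compound exposure lasted 16 h at 37C.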

[15] = target: Vitamin D3 receptor (Homo sapiens) (UniProt P11473); test: qHTS assay to identify small molecule antagonists of the vitamin D receptor (VDR) signaling pathway (AID 743223; active = well fitted inhibition curve with a large enough effect in the signal ratio in the repeat runs, not every such curve was filed as active; the % refers to the signal ratio; also: potency is read from the fitted curve at half-maximal effect)
Sequence of Vitamin D3 receptor (Homo sapiens) (P11473 whole entry, looked up): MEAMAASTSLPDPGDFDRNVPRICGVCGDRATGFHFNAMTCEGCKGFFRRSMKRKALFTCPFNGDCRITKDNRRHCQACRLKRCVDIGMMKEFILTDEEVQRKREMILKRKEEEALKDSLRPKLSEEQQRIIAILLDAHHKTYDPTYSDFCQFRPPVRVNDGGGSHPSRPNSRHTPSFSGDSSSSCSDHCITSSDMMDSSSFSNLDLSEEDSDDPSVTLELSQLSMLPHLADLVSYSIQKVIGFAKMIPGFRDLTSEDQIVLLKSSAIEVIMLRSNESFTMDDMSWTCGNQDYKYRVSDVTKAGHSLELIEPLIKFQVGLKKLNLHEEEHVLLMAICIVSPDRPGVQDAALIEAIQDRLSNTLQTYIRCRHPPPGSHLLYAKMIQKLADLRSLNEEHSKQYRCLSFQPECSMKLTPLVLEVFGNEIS
How it was run: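 Fluorescence from LiveBLAzer B/G FRET substrate, read after 2 h at room temperature, reflects beta-lactamase reporter activity in VDR-bla cells treated 16 h at 37C with compounds and agonist 1alpha,25-dihydroxyvitamin D3 (3 nM final).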

[16] = target: Vitamin D3 receptor (Homo sapiens) (UniProt P11473); test: qHTS assay to identify small molecule agonists of the vitamin D receptor (VDR) signaling pathway (AID 743222; calls by dose curve)
How it was run: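 Agonist activity measured in VDR-bla reporter cells. Exposure 16 h, 37C, 5% CO2; detection by B/G FRET substrate, 2 h RT.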

Measured: Potency

CC(C)(C)C1CCC(CC2=C(O)c3ccccc3C(=O)C2=O)CC1 (stereo not drawn)
inactive: [1] | [2] | [3] | [4] | [5] | [6]

COc1cccc2c1C(=O)c1c(O)c3c(c(O)c1C2=O)C[C@@](O)(C(=O)CO)C[C@@H]3O[C@H]1C[C@H](N)[C@H](O[C@@H]2CCCCO2)[C@H](C)O1
active: [10] 5.31 µM
inactive: [1] | [2] | [3] | [7] | [8] | [9] | [4] | [11]

C=CC(=O)OCCn1c(=O)n(CCOC(=O)C=C)c(=O)n(CCOC(=O)C=C)c1=O
inactive: [4] | [10] | [6]
active: [1] 19.5 µM | [3] 19.5 µM | [12] 13.8 µM | [7] 24.5 µM | [8] 34.7 µM | [13] 43.6 µM | [11] 12.2 µM

CCCCCCCCCCCCCCCC[N+](C)(C)CCN(Cc1ccc(OC)cc1)c1ncccn1
active: [7] 29.8 µM | [15] 21.3 µM | [13] 19 µM | [4] 23.9 µM | [10] 29.8 µM | [11] 33.5 µM | [6] 21.3 µM
inactive: [12] | [14]

Cc1ccc(O)c2ncccc12
active: [1] 0.841 µM | [3] 1.19 µM | [4] 6.01 µM | [10] 21.1 µM | [11] 15 µM | [6] 16.9 µM
inactive: [14]

CC[C@@]1(O)C(=O)OCc2c1cc1n(c2=O)Cc2cc3c(CN(C)C)c(O)ccc3nc2-1
active: [10] 2.11 µM
inactive: [4] | [6]

CCc1oc2ccccc2c1C(=O)c1cc(Br)c(O)c(Br)c1
inactive: [4] | [10] | [6]

CN(C)C(=O)C1(N2CCCCC2)CCN(CC[C@@]2(c3ccc(Cl)c(Cl)c3)CN(C(=O)c3ccccc3)CCO2)CC1
active: [1] 11.5 µM | [3] 16.2 µM | [7] 16.2 µM | [9] 20.4 µM | [13] 22.9 µM | [4] 51.3 µM | [10] 50.9 µM | [11] 32.1 µM
inactive: [16]

CCc1cc(SCc2sc(-c3ccc(C(F)(F)F)cc3)nc2CN2CCN(c3ccc(OC)cc3)CC2)ccc1OCC(=O)O
active: [1] 7.76 µM | [3] 5.49 µM | [7] 7.76 µM | [9] 19.5 µM | [4] 43.6 µM | [10] 30.6 µM | [11] 13.7 µM | [6] 43.6 µM

CCC(C)Nc1ccc(NC(C)CC)cc1 (stereo not drawn)
active: [3] 22.3 µM | [7] 22.3 µM | [8] 35.3 µM | [9] 17.7 µM | [13] 8.88 µM | [4] 44.5 µM | [10] 31.2 µM | [11] 27.8 µM
inactive: [14]
